HP1b binding inh: blocks HP1-beta chromodomain binding to methylated histone tails; P83916; AlphaScreen HP1-beta / biotin-H3K9me3 peptide binding; Potency, µM (highest dose often 114 µM), inactives show at the top dose activity change, negative = inhibition, actives largely listed as inhibitors; actives 0.56% (n = 390,000); AID 540317; note: nearly all actives have a fitted effect of over 70% in size
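Compound inhibition of the preformed complex between 50 nM HP1-beta and 50 nM biotinylated H3K9me3 peptide was read by AlphaScreen. Buffer was PBS pH 7.4 with 0.01% Tween-20. Incubations ran 30 min at room temperature, with 10 ug/mL donor/acceptor beads.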
Sfp inh: blocks B. subtilis Sfp PPTase activity; Q9F4F7; Biochemical Sfp PPTase activity, qHTS; Potency, µM, for the others: largest response in the series, negative = inhibition, usual class: inhibitors; actives 3.5% (n = 310,000);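 note: the enzyme is Sfp with the accession as filed and its product quenches rhodamine fluorescence; 0% = enzyme reaction without inhibitor and -100% = no enzyme wells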
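After 15 min at room temperature with compound, 15 nM Sfp received 5 uM rhodamine-CoA plus 12.5 uM BHQ-2-ybbR (50 mM Hepes pH 7.6, 10 mM MgCl2). Rate came from the fluorescence difference over 30 min, ex 525/em 598 nm.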
BAZ2B block: blocks human BAZ2B; actives 4.4% (n = 360,000); AlphaScreen BAZ2B-H3K14Ac peptide displacement; Potency, µM (top dose mostly 114 µM), for inactives: top-dose activity change, negative = inhibition, most hits filed as inhibitors; note: % is set by controls: 0 for no effect and ±100 for the full control effect; nearly all actives have a fitted effect of over 60% in size
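Protein-peptide AlphaScreen: BAZ2B 50 nM, b-H3K14Ac 50 nM, 1x PBS pH 7.4 + 0.01% Tween-20. Preincubation 30 min RT; cpd 30 min RT (top 110 uM); beads 20 min RT, light-protected.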
L3MBTL1 inh: L3MBTL1 (human) inhibition. Q9Y468. AlphaScreen L3MBTL1–H3K9me1 peptide binding. Potency, µM (series often up to 57.1 µM), for the others: at the top dose activity, negative = inhibition, hits mostly inhibitors. AID 485360. actives 0.66% (n = 230,000); note: % is set by controls: 0 for no effect and ±100 for the full control effect; nearly all actives have a fitted effect of over 60% in size
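AlphaScreen proximity signal between nickel-chelate acceptor and streptavidin donor beads (final 10 ug/mL) reports binding of 50 nM L3MBTL1 to 75 nM biotin-H3 K9me1 peptide; complex incubated with compounds 30 min at room temperature; cefsulodin titration as control.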
JMJD2A Tudor: blocks the human JMJD2A Tudor domain; AlphaScreen JMJD2A-Tudor / H3K4me3 peptide binding; Potency, µM (top dose mostly 114 µM), without a hit: at the highest dose activity change, negative = inhibition, hits mostly inhibitors; actives 4.4% (n = 390,000); note: % is set by controls: 0 for no effect and ±100 for the full control effect; nearly all actives have a fitted effect of over 50% in size
Target sequence (O75164 whole entry, looked up, the tested form may be a part): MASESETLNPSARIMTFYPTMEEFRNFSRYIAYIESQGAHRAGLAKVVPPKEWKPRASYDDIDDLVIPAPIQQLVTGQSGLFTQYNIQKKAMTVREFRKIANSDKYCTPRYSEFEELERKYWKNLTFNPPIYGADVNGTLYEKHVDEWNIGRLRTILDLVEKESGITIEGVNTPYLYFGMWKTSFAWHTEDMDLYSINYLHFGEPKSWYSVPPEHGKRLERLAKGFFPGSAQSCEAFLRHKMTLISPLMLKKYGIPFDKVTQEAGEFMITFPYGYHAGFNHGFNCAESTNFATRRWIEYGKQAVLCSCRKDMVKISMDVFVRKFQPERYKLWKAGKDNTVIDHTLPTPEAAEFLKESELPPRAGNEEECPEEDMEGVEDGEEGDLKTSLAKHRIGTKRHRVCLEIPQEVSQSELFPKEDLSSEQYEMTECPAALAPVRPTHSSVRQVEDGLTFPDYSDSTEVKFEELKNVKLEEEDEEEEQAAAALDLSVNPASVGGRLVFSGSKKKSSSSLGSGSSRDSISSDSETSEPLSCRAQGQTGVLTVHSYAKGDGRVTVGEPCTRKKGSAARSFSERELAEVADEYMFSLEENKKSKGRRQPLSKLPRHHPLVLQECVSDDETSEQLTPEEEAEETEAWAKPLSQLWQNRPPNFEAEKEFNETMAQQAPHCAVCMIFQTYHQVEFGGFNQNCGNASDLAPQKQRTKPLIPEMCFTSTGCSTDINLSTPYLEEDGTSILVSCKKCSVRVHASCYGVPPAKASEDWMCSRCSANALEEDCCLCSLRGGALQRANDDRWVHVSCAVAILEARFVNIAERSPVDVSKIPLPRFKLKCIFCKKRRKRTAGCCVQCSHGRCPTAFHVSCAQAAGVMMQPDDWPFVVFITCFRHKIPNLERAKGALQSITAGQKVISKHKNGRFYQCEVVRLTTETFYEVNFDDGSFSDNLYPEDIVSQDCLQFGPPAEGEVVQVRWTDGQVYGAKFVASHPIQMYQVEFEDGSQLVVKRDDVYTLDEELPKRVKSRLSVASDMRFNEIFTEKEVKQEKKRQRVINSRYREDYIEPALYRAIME
G9a block: inhibitors of human histone lysine methyltransferase G9a; G9a H3K9 monomethylation, AlphaScreen, 2 h; actives 8.8% (n = 350,000); Potency, µM (doses to about 102 µM), without a hit: at the highest dose activity, negative = inhibition, most hits filed as inhibitors; Q96KQ7; note: % is set by controls: 0 for no effect and ±100 for the full control effect; nearly all actives have a fitted effect of over 75% in size
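Quantitative HTS format: methyltransferase activity on a biotin-tagged H3K9 peptide is measured by AlphaScreen, using a rabbit anti-monomethyl-H3K9 antibody with streptavidin donor and anti-IgG acceptor beads. Final levels are 20 nM enzyme, 500 nM peptide, 20 uM SAM; 2 h RT.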
* = called active by the depositor; ? = inconclusive; · = not tested or not shown; [ ] = dose if it differs, or a comment. Shown are actives, neighbours in structure and some others; about 12% of the full set was active somewhere. Calls come from the whole dose curve; as a rule, active = well fitted curve in the direction sought with a large enough effect; inconclusive = small, poorly fitted or top-dose-only effect, or another doubt; inactive = no such curve, though single readings can be large; an effect the other way counts as inactive or inconclusive. Potency is the fitted concentration of half-maximal effect.

SMILES	HP1b binding inh	Sfp inh	BAZ2B block	L3MBTL1 inh	JMJD2A Tudor	G9a block
Cc1ccc(-c2nc3ccccc3c(=O)n2NC(=O)c2cccs2)cc1	29%	-11%	18%	17%	?	-14%[59 µM]
CCOC(=O)C1CCCN(C(=O)CSc2ccc(NC(C)=O)cc2)C1 (stereo not given)	52%	6%	-20%	8%	0%	35µM*
O=C(c1ccc(Cl)cc1)N1CCCC(c2ccccc2)=N1	69%	10%	3%[57.1 µM]	0%	46%	80%
Cc1cccc(C)c1OCCN1CCCC1	?	2%	?	·	25µM*	25µM*
CC(=O)Nc1ccc(S(=O)(=O)N2CCN(C(=O)c3ncoc3-c3cccc(F)c3)CC2)cc1	22%	-1%	-1%	·	0%	?
O=c1c2c([N+](=O)[O-])cc([N+](=O)[O-])cc2sn1Cc1ccccc1	?	2.2µM*	3.5µM*	·	4.5µM*	1µM*
Cc1ccc(NC(=O)C(OC(=O)c2ccc(O)cc2)c2ccccc2)cc1Cl (stereo not given)	56%	27%	-8%	-3%	-12%	71µM*
CCOC(=O)Cc1csc(NC(=O)/C=C/c2ccco2)n1	20%	71µM*	-28%	·	-22%	50µM*
O=C(CCS(=O)(=O)c1ccc(F)cc1)Nc1nc(-c2ccncc2)cs1	?	13µM*	-24%	·	-35%	7.9µM*
CC(=O)Nc1ccc(C(=O)NNC(=O)c2cc([N+](=O)[O-])cc([N+](=O)[O-])c2)cc1	14%	8%	-23%	5%	-8%	-32%
Cc1ccc(Cl)cc1NS(=O)(=O)c1cc2c(cc1F)NC(=O)CC2	·	·	·	·	-7%	·
CC(NC(=O)Cc1ccccc1[N+](=O)[O-])c1ccccc1 (stereo not given)	·	1%	7%	-2%	·	6%
Cc1c(C)c2ccc(OCC(=O)NCCCn3ccnc3)cc2oc1=O	42%	-2%	-17%[57.1 µM]	·	22µM*	1%
COc1ccc(N2CCN(C(=O)c3cc4c(=O)n(Cc5cccnc5)ccc4nc3C)CC2)cc1	6%	·	-20%	·	-27%	-3%[59 µM]
COc1ccccc1N(CC(=O)Nc1cc(C)on1)S(=O)(=O)c1cccc(C(F)(F)F)c1	39%	·	2%	-2%	-9%	1%[12.7 µM]
CCN1CCN(c2ccc(S(=O)(=O)N3CCCCC3)cc2NC(=O)c2cccc(C)c2)CC1	-8%	·	-34%	-6%	-34%	50µM*
O=C(NCc1cccc(F)c1)c1ccc(N2C(=O)Cn3c(cc4sccc43)C2=O)cc1	0%	3%	-7%	-4%	79µM*	-5%[59 µM]
CCN1CCN(Cc2cccc(Oc3ccc(Cl)cc3)c2)CC1	12%	?	79µM*	·	-31%	?
CCCCN(C(=O)c1cccc(S(=O)(=O)N2CCCC2)c1)c1c(N)n(CCC)c(=O)[nH]c1=O	30%	·	8%	4%	-13%	5%[2.33 µM]
CCCCOc1ccc(N2C(=O)C(C)CNC2=S)cc1 (stereo not given)	6%	·	·	·	?	·
CCOc1ccc(N2C(=O)CC(N3CCN(c4ccc(F)cc4)CC3)C2=O)cc1 (stereo not given)	55%	18%	-21%	-2%	-14%	45µM*
O=C(Nc1ccccc1C(=O)O)/C(=C/c1ccc([N+](=O)[O-])cc1)NC(=O)c1ccc(Br)o1	-3%	7.9µM*	-25%	·	-30%[57.1 µM]	45µM*
COc1cc(NC(=O)N2CCN(c3cc(-c4noc(C)n4)ccc3C)CC2)cc(OC)c1OC	11%[57 µM]	·	-6%	·	-17%	14%[59 µM]
NC(=O)C1CCN(C(=S)NCCc2ccccc2)CC1	24%	2%	-10%	7%	-2%	·
Cc1ccc(-n2c(C)cc(/C=N/NC(=O)c3ccncc3)c2C)c(C)c1	6%	1%	45µM*	-16%	?	?
CCC1(c2ccccc2)NC(=S)N(c2ccc(C)cc2)N1 (stereo not given)	37%	50µM*	-37%	·	-35%	?
CC(=O)Nc1ccc(S(=O)(=O)NCc2ccccn2)cc1	-4%	-4%	6%	7%	5µM*	13%[59 µM]
COC(=O)C1=C(C(=O)OC)[C@@H]2N(C)c3ccccc3[C@@]23C[C@@H](C(=O)OC)N(C(=O)c2cc(C)oc2C)C3=N1	-5%	-5%	?	·	?	-17%[59 µM]
